Unmarked numbers belong to inactive results. No rule for the calls is given here.

The target of this assay is Pantothenate synthetase (Mycobacterium tuberculosis (strain ATCC 25618 / H37Rv)) (UniProt P9WIL5). The assay is described as follows: Recombinant Mtb pantothenate synthetase (PanC) inhibitors, coupled enzyme, confirmatory (AID 375).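 Also: 0% = full reaction with vehicle and 100% = no enzyme background.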 To be noted: coupled enzyme assay; at 10 µM, hits give high values.
Pantothenate synthetase (Mycobacterium tuberculosis (strain ATCC 25618 / H37Rv)), sequence (P9WIL5 whole entry, looked up): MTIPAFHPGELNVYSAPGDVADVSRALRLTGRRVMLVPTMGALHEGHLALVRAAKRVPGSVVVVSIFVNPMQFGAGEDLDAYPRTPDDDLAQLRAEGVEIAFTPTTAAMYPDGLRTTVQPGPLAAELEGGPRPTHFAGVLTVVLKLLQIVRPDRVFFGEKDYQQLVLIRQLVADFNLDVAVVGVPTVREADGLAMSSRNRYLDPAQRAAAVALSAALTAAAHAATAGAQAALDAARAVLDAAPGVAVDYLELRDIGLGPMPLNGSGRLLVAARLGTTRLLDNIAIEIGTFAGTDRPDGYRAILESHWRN
In general, inhibition refers to the change of the read-out against control, counted positive when it falls. In the case of `Cc1ccc(NC(=O)C2CCCN(S(=O)(=O)c3cnc[nH]3)C2)c(Br)c1` (stereo not given), the inhibition is 0%.
Then `O=C(c1ccccc1Oc1nnnn1-c1ccccc1)N1CCOCC1`, with 0%; and `COc1ccc(-c2cc3n(n2)CCc2nc4ccccc4n2-3)cc1`, with 0%.
For the compound `Cc1ccc(S(=O)(=O)Nc2nc3ccccc3nc2NCc2ccco2)cc1`, the inhibition is 3%.
For `Cc1cc(NC(=O)c2cc(-c3ccco3)on2)n(-c2ccccc2)n1` the value was 0%; for `CC1=C(C(N)=O)C(c2cccnc2)n2nc(SCc3ccccc3Cl)nc2N1` (stereo not given), 0%.
For `O=C(CCn1c(=O)c2sccc2n(CC(=O)NCc2ccco2)c1=O)NCc1ccccc1` the value was 3%; for `CC1(c2ccncc2)Nc2ccccc2-c2nc3ccccc3n21` (stereo not given), 0%; for `CCOc1ccc2[nH]c(O)c(NC(C)=O)c2c1`, 0%.
Then `COC(=O)CSC1=C(C#N)C(c2ccc(F)cc2)CC(=O)N1` (stereo not given), with 0%; and `CC(C)OC(=O)CSc1nnc(Cc2ccccc2)n1Cc1ccco1`, with 8%.
With `O=C(Nc1cccc(-c2nnc(-c3ccccc3)o2)c1)C1CCCCC1`, the inhibition was 0%.
Then `CCCCSc1nc2c(cnn2-c2ccc(Cl)cc2)c(=O)[nH]1`, with 0%; and `CN(C)CCCN1c2ccccc2CCc2ccccc21`, with 2%; and `COc1ccc(Nc2ncc3c(n2)CC(c2ccc(OC)cc2)CC3=O)cc1` (stereo not given), with 3%.
Then `C[C@@H]1C[C@H]2[C@@H]3C[C@H](F)C4=CC(=O)C=C[C@]4(C)[C@@]3(F)[C@@H](O)C[C@]2(C)[C@@]1(O)C(=O)COC(=O)C(C)(C)C`, with 0%; and `CC1=Nn2c(nnc2-c2ccc(F)cc2)SC1`, with 0%.
Then `O=C(Nc1ccccc1C(=O)N1CCN(c2ccccc2)CC1)c1ccco1`, with 0%.
As to `Cc1ccc(-c2noc(-c3ccccc3C(=O)NCC3CCCO3)n2)cc1` (stereo not given), the inhibition was 6%.
For `Cc1ccc(-c2nn[nH]n2)cc1` the value was 0%; for `CC1(C)NC(=O)N(CN2C(=O)NC(C)(C)C2=O)C1=O`, 0%.
In the case of `O=C1c2ccccc2C(Nc2ccc3c(c2)OCCO3)N1Cc1ccco1` (stereo not given), the inhibition was 0%.
Then `CC(=O)Nc1ccc(S(=O)(=O)n2cnc(C)c2)cc1`, with 3%.
For `COc1cccc(-c2cc(C(F)(F)F)n3nc(N)nc3n2)c1` the value was 2%; for `CCCc1cc(=O)[nH]c(/N=C(\N)Nc2ccccc2)n1`, 6%.
On to `Cc1cc(NC(=O)COC(=O)c2cccc(S(=O)(=O)N3CCOCC3)c2)no1`, for which the inhibition is 1%.
With `CCC(C)(C)n1nnnc1C(c1cc2cc(OC)ccc2[nH]c1=O)N1CCc2ccccc21` (stereo not given), the inhibition is 0%.
Then `COc1ccc(C2C(C(C)=O)=C(C)N=c3s/c(=C\c4ccc5c(c4)OCO5)c(=O)n32)c(OC)c1` (stereo not given), with 0%; and `COC(=O)CN1C(=O)CC(C)(C)S(=O)c2ccccc21` (stereo not given), with 0%; and `O=C(CSc1nc(O)c(Cc2ccccc2)c(=O)[nH]1)Nc1ccccc1`, with 0%.
Then `CC(C)CCNC(=O)C(c1cccs1)N(CC1CCCO1)C(=O)Cn1nnc2ccccc21` (stereo not given), with 0%; and `Cc1cc(C)n(-c2nc3ccccc3c(=O)n2OCCOc2ccccc2)n1`, with 3%.
Then `C=CCOc1cccc(C2/C(=C(\O)c3ccc(F)cc3)C(=O)C(=O)N2CCN(C)C)c1` (stereo not given), with 0%; and `CC(=O)Nc1cc(N2C(=O)CCC2=O)ccc1Cl`, with 0%.
Regarding `COC(=O)c1cccc(NC(=O)Cc2coc3cc(OC)ccc23)c1`, the inhibition is 0%.
Then `Cc1nnc(N2C(=O)C(O)=C(C(=O)c3ccco3)C2c2ccc(F)cc2)s1` (stereo not given), with 0%; and `COc1ccc2cc(C(c3nnnn3C(C)(C)C)N3CCc4ccccc4C3)c(=O)[nH]c2c1` (stereo not given), with 11%.
Then `CN1CCCC(OC(=O)COc2ccc(Br)cc2)C1` (stereo not given), with 3%; and `C=CCn1c(=O)c2ccccc2n2c(SC(C)C(=O)Nc3nc(-c4ccccc4)cs3)nnc12` (stereo not given), with 4%; and `COc1ccccc1NC(=O)C1=C(C)NC(SCC(=O)c2ccc(C)cc2)=C(C#N)C1c1ccco1` (stereo not given), with 0%.

(Values after PubChem BioAssay.)
